Here are results for 7 sequences from PMC7862700, “An all-to-all approach to the identification of sequence-specific readers for epigenetic DNA modifications on cytosine”.

What all share (experiment): DAPPL (digital affinity profiling via proximity ligation, sequencing); 10 mM Tris-HCl pH 7.5, 50 mM NaCl, 1 mM DTT, 4% glycerol, room temperature, 30 min; GST-TFs on glutathione beads, 16-mer random dsDNA library, 0.1% formaldehyde crosslink after washing; high values mean tight binding
One experiment addresses T1, FEV (Homo sapiens, UniProt Q99581 1-238).
T1 sequence: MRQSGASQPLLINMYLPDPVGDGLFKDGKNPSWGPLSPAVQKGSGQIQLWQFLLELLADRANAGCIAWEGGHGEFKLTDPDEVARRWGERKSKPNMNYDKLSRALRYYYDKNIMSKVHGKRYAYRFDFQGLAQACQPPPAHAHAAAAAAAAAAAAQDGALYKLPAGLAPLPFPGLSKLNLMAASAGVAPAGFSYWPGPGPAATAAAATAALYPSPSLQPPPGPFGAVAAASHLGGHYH
The conditions noted are these: protein: recombinant; tags: N-terminal GST; dsDNA, one strand shown. In a few lines: (§1)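 Beads coated with glutathione captured GST-fused human transcription factors that had been expressed in yeast, and the factors were then given DNA barcodes and pooled with a tag-only sample. The pools were incubated with 200 nmole of a random double-stranded 16-mer DNA library in Tris/NaCl/DTT/glycerol buffer for 30 min at room temperature, washed, crosslinked with 0.1% formaldehyde and proximity-ligated with BsaI/T4 ligase at 37 °C for 1 h. PCR amplification and Illumina NextSeq500 sequencing came last. Binding signal is each hexamer's read frequency for a factor divided by its frequency for the tag-only sample.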

Another experiment concerns the target ETV5 (Homo sapiens, UniProt P41161 1-510). To be noted: protein: recombinant; tags: N-terminal GST; dsDNA, one strand shown. The procedure, abridged:
as §1

Another experiment addresses HSF1 (Homo sapiens, UniProt Q00613 1-529). To be noted: protein: recombinant; tags: N-terminal GST; chain copies: 3; dsDNA, one strand shown. In a few lines:
as §1

Another experiment deals with T2, SPIC (Homo sapiens, UniProt Q8N5J4 1-248).
T2 sequence: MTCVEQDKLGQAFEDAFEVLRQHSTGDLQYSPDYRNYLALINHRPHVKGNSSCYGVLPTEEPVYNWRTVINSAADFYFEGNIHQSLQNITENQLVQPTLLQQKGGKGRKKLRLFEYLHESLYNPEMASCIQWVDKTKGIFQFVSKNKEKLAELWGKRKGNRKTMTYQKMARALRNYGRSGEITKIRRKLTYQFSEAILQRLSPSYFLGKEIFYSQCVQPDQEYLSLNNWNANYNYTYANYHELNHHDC
To be noted: protein: recombinant; tags: N-terminal GST; dsDNA, one strand shown. The procedure, abridged: as §1

Another experiment addresses ELF4 (Homo sapiens, UniProt Q99607 1-663). To be noted: protein: recombinant; tags: N-terminal GST; dsDNA, one strand shown. The procedure, abridged: as §1
The target of a further experiment is T3, ELK4 (Homo sapiens, UniProt P28324-2 1-405).
T3 sequence: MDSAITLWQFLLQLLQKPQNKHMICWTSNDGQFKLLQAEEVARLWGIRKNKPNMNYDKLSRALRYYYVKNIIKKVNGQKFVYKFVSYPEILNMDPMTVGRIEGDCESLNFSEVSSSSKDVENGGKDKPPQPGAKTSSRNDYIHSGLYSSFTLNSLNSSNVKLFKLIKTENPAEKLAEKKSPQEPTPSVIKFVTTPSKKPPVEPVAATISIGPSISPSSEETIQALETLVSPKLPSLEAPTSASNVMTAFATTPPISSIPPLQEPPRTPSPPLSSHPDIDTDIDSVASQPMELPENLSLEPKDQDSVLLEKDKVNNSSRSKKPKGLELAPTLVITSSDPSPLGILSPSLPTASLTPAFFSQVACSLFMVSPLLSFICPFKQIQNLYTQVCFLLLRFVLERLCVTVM
The conditions noted are these: protein: recombinant; tags: N-terminal GST; dsDNA, one strand shown. The procedure, abridged: as §1

The target in a further experiment is T4, ETV2 (Homo sapiens, UniProt O00321 1-342).
T4 sequence: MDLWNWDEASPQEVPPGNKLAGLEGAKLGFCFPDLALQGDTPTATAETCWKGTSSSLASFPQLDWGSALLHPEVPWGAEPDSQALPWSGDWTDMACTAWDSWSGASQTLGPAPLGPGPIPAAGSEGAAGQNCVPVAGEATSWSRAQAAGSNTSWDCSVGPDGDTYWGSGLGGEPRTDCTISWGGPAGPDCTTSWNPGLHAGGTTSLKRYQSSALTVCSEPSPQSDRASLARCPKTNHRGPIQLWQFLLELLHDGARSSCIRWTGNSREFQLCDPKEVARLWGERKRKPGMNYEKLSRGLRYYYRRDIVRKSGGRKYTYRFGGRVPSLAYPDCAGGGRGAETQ
The conditions noted are these: protein: recombinant; tags: N-terminal GST; dsDNA, one strand shown. In a few lines: as §1

In a further experiment the target is T5, ELF3 (Homo sapiens, UniProt P78545 1-371).
T5 sequence: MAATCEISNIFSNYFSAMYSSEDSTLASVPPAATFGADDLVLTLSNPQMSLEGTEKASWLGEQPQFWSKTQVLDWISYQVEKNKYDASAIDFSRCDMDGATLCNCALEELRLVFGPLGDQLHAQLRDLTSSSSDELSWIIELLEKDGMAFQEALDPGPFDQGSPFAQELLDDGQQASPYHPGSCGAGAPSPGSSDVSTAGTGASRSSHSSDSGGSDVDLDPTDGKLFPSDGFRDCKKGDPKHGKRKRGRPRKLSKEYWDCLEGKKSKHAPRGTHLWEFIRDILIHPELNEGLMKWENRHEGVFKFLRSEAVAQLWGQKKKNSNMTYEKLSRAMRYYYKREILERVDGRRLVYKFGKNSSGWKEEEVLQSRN
To be noted: protein: recombinant; tags: N-terminal GST; dsDNA, one strand shown. In a few lines: as §1

The target in another experiment is CRX (Homo sapiens, UniProt O43186 1-299). To be noted: protein: recombinant; tags: N-terminal GST; dsDNA, one strand shown. In a few lines:
as §1

In another experiment the target is ETV1 (Homo sapiens, UniProt P50549 1-477). The conditions noted are these: protein: recombinant; tags: N-terminal GST; dsDNA, one strand shown. The procedure, abridged: as §1
ETV1, sequence (P50549 whole entry): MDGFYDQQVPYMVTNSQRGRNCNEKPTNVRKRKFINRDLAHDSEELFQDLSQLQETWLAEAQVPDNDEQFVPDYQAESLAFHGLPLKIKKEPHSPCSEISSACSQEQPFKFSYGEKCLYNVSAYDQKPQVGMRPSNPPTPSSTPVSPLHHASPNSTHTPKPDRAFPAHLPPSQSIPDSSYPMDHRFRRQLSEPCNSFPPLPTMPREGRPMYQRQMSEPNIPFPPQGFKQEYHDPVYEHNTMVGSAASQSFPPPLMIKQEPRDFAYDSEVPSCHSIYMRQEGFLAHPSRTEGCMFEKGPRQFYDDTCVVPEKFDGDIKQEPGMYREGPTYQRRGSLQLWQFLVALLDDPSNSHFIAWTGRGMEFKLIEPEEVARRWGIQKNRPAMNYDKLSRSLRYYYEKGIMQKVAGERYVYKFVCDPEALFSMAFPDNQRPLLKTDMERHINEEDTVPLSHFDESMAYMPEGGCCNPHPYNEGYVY

ELF4, sequence (Q99607 whole entry): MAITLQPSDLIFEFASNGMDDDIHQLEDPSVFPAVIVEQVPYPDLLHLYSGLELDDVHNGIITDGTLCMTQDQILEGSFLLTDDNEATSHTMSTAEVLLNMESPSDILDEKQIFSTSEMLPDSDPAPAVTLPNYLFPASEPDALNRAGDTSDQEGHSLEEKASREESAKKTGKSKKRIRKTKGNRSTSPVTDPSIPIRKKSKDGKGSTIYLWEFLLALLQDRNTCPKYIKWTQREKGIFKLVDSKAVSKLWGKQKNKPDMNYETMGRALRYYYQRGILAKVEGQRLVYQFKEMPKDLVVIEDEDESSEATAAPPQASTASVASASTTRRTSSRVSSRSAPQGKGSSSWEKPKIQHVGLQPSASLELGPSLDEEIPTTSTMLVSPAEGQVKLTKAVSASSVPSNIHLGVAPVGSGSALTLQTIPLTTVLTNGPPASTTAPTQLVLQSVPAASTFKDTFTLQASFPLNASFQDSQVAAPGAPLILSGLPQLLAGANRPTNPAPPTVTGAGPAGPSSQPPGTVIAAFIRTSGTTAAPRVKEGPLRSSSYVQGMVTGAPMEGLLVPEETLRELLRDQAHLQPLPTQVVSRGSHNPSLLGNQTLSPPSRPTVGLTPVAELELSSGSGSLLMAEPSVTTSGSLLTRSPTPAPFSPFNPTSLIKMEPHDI
CRX, sequence (O43186 whole entry): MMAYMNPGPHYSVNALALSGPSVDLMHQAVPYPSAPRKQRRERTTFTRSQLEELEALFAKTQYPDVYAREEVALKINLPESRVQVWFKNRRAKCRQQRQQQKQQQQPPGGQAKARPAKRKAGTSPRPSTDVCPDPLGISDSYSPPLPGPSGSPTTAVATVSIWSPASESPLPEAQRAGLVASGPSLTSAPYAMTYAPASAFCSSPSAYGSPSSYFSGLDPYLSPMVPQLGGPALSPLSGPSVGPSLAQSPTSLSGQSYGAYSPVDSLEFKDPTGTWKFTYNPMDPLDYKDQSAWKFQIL
ETV5, sequence (P41161 whole entry): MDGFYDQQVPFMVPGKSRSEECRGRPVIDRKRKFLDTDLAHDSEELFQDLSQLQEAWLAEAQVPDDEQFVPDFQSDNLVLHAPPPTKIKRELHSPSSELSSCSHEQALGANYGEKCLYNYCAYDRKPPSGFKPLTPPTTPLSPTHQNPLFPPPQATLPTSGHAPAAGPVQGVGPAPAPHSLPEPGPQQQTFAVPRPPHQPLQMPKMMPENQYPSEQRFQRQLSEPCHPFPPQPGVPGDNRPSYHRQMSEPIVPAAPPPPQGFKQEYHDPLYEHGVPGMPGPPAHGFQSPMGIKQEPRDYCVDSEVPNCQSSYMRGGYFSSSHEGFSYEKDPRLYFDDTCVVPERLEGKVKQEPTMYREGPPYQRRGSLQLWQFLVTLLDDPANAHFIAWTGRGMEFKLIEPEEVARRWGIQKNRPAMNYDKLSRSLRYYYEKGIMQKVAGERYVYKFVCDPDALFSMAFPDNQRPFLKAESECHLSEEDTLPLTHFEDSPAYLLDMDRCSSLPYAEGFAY
HSF1, sequence (Q00613 whole entry): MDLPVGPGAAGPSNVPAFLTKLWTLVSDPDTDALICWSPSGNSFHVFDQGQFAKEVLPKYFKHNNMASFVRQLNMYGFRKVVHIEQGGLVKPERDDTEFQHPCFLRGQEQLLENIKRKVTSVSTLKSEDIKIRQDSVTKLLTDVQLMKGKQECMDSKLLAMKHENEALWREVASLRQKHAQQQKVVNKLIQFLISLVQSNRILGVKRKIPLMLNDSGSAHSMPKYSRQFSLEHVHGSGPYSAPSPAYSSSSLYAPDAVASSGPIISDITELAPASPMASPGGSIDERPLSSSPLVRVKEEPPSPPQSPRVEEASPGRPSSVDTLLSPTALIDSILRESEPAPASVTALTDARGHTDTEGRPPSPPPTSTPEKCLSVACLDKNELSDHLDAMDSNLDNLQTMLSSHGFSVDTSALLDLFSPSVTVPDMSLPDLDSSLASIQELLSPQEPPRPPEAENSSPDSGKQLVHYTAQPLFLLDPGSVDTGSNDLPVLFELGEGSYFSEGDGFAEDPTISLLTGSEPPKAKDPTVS

Turning to TCTCTA, the binding signal is 1.32 fold enrichment (6-mer frequency, TF over GST control) in the experiment with FEV; 1.21 fold enrichment (6-mer frequency, TF over GST control) in the experiment with ETV5; 1.74 fold enrichment (6-mer frequency, TF over GST control) in the experiment with HSF1; 1.38 fold enrichment (6-mer frequency, TF over GST control) in the experiment with SPIC; 1.25 fold enrichment (6-mer frequency, TF over GST control) with ELF4; 1.22 fold enrichment (6-mer frequency, TF over GST control) with ELK4. Besides, the binding signal in the experiment with ETV2 is 1.24 fold enrichment (6-mer frequency, TF over GST control); with ELF3, 1.28 fold enrichment (6-mer frequency, TF over GST control); in the experiment with CRX, 1.56 fold enrichment (6-mer frequency, TF over GST control); with ETV1 it was 1.2 fold enrichment (6-mer frequency, TF over GST control).

Regarding TTCCTT, the binding signal with FEV is 1.76 fold enrichment (6-mer frequency, TF over GST control); with ETV5 it was 2 fold enrichment (6-mer frequency, TF over GST control); with HSF1, 1.61 fold enrichment (6-mer frequency, TF over GST control); in the experiment with SPIC, 1.99 fold enrichment (6-mer frequency, TF over GST control); with ELF4, 1.79 fold enrichment (6-mer frequency, TF over GST control); with ELK4, 1.75 fold enrichment (6-mer frequency, TF over GST control). Also, the binding signal with ETV2 is 1.79 fold enrichment (6-mer frequency, TF over GST control); in the experiment with ELF3 it was 1.76 fold enrichment (6-mer frequency, TF over GST control); in the experiment with CRX it was 1.33 fold enrichment (6-mer frequency, TF over GST control); in the experiment with ETV1, 2.04 fold enrichment (6-mer frequency, TF over GST control).

Regarding AAAACA, the binding signal was 1.34 fold enrichment (6-mer frequency, TF over GST control) in the experiment with FEV; 1.31 fold enrichment (6-mer frequency, TF over GST control) in the experiment with ETV5; 1.25 fold enrichment (6-mer frequency, TF over GST control) with HSF1; 1.42 fold enrichment (6-mer frequency, TF over GST control) with SPIC; 1.39 fold enrichment (6-mer frequency, TF over GST control) in the experiment with ELF4; 1.22 fold enrichment (6-mer frequency, TF over GST control) with ELK4. Also, the binding signal with ETV2 was 1.34 fold enrichment (6-mer frequency, TF over GST control); in the experiment with ELF3, 1.38 fold enrichment (6-mer frequency, TF over GST control); with CRX, 1.13 fold enrichment (6-mer frequency, TF over GST control); in the experiment with ETV1, 1.37 fold enrichment (6-mer frequency, TF over GST control).

Turning to GACCTT, the binding signal in the experiment with FEV is 1.6 fold enrichment (6-mer frequency, TF over GST control); with ETV5, 1.55 fold enrichment (6-mer frequency, TF over GST control); in the experiment with HSF1, 1.52 fold enrichment (6-mer frequency, TF over GST control); in the experiment with SPIC, 1.74 fold enrichment (6-mer frequency, TF over GST control); in the experiment with ELF4 it was 1.73 fold enrichment (6-mer frequency, TF over GST control); with ELK4, 1.61 fold enrichment (6-mer frequency, TF over GST control). Besides, the binding signal with ETV2 is 1.63 fold enrichment (6-mer frequency, TF over GST control); with ELF3, 1.49 fold enrichment (6-mer frequency, TF over GST control); with CRX it was 1.31 fold enrichment (6-mer frequency, TF over GST control); in the experiment with ETV1, 1.48 fold enrichment (6-mer frequency, TF over GST control).

For the sequence TATTAT, the binding signal with FEV is 1.12 fold enrichment (6-mer frequency, TF over GST control); with ETV5, 1.3 fold enrichment (6-mer frequency, TF over GST control); with HSF1, 1.69 fold enrichment (6-mer frequency, TF over GST control); with SPIC, 1.35 fold enrichment (6-mer frequency, TF over GST control); in the experiment with ELF4 it was 1.27 fold enrichment (6-mer frequency, TF over GST control); with ELK4 it was 1.35 fold enrichment (6-mer frequency, TF over GST control). The binding signal with ETV2 is 1.32 fold enrichment (6-mer frequency, TF over GST control); with ELF3, 1.3 fold enrichment (6-mer frequency, TF over GST control); with CRX, 2.4 fold enrichment (6-mer frequency, TF over GST control); with ETV1 it was 1.26 fold enrichment (6-mer frequency, TF over GST control).

Take CTTGGG: the binding signal was 1.23 fold enrichment (6-mer frequency, TF over GST control) with FEV; 1.26 fold enrichment (6-mer frequency, TF over GST control) with ETV5; 1.12 fold enrichment (6-mer frequency, TF over GST control) in the experiment with HSF1; 1.31 fold enrichment (6-mer frequency, TF over GST control) with SPIC; 1.21 fold enrichment (6-mer frequency, TF over GST control) with ELF4; 1.32 fold enrichment (6-mer frequency, TF over GST control) with ELK4. Also, the binding signal with ETV2 was 1.15 fold enrichment (6-mer frequency, TF over GST control); with ELF3, 1.23 fold enrichment (6-mer frequency, TF over GST control); with CRX it was 1.13 fold enrichment (6-mer frequency, TF over GST control); with ETV1, 1.38 fold enrichment (6-mer frequency, TF over GST control).

For the sequence GATGAC, the binding signal with FEV was 1.47 fold enrichment (6-mer frequency, TF over GST control); with ETV5, 1.49 fold enrichment (6-mer frequency, TF over GST control); with HSF1 it was 1.27 fold enrichment (6-mer frequency, TF over GST control); in the experiment with SPIC, 1.15 fold enrichment (6-mer frequency, TF over GST control); with ELF4, 1.56 fold enrichment (6-mer frequency, TF over GST control); with ELK4, 1.42 fold enrichment (6-mer frequency, TF over GST control). Also, the binding signal in the experiment with ETV2 was 1.35 fold enrichment (6-mer frequency, TF over GST control); in the experiment with ELF3, 1.48 fold enrichment (6-mer frequency, TF over GST control); with CRX, 1.26 fold enrichment (6-mer frequency, TF over GST control); in the experiment with ETV1 it was 1.55 fold enrichment (6-mer frequency, TF over GST control).
